Assay outcomes: PubChem BioAssay, National Center for Advancing Translational Sciences (NCATS)
DT40 TDP1 CPT: growth inhibition of DT40 Tdp1-/-;hTDP1 cells with camptothecin (screen for TDP1 inhibitors) | AID 686979 | Potency, µM (highest dose often 46.2 µM), for inactives: at the highest dose activity change, negative = growth inhibition, hits mostly inhibitors | 12% of 420,000 active | chicken DT40 Tdp1-/-;hTDP1 cells + 20 nM CPT, ATP luminescence, 48 h; also: potency is read from the fitted curve at half-maximal effect; % is scaled to controls: 0 for no effect and ±100 for the full control effect; nearly all actives have a fitted effect of over 55% in size
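Chicken DT40 Tdp1-/- cells complemented with human TDP1, 400 cells/well, exposed to compounds plus 20 nM camptothecin for at least 48 h at 37 C; viability read as ATP content by CellTiter-Glo luminescence.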
TDP1 block: inhibitors of human tyrosyl-DNA phosphodiesterase TDP1; Potency, µM (titrated, usually from 130 µM), inactives show top-dose activity change, negative = inhibition, hits mostly inhibitors; 0.28% of 350,000 active; AID 485290; recombinant TDP1, AlphaScreen DNA substrate cleavage; also: potency is read from the fitted curve at half-maximal effect; % is scaled to controls: 0 for no effect and ±100 for the full control effect; nearly all actives have a fitted effect of over 40% in size
Target sequence (Q9NUW8 whole entry, looked up): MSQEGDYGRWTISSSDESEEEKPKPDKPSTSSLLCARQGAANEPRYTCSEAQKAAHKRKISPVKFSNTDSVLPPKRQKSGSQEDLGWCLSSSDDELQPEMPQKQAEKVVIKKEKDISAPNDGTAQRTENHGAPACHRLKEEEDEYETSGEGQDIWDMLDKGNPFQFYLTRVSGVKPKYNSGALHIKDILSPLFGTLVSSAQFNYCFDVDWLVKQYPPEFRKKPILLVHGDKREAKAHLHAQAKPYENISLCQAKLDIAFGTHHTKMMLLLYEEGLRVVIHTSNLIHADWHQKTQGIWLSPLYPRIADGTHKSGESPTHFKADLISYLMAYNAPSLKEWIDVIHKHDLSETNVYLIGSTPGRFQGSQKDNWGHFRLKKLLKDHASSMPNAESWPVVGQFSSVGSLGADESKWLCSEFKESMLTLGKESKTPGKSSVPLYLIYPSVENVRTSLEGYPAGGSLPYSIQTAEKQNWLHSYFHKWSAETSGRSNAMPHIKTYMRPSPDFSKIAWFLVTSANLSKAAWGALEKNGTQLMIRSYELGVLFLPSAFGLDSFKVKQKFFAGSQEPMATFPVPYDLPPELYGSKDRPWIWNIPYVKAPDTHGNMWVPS
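Recombinant human Tdp1 (E. coli-expressed, 1 nM final) preincubated with compounds 15 min at room temperature, then 5'-biotin/3'-phosphotyrosine-FITC DNA substrate (15 nM final) added for 5 min. AlphaScreen beads (10 ug/ml final) added 10 min; cleavage lowers signal.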
HepG2 viability: kills HepG2 cells in TGF-b inhibitor counter-screen; Potency, µM (top dose mostly 46.1 µM), without a hit: top-dose activity change, negative = cytotoxicity, hits mostly cytotoxic; 0.76% of 410,000 active; AID 588856; HepG2 CAGA-GFP viability, ATP luminescence, 18 h; also: potency is read from the fitted curve at half-maximal effect
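CellTiter-Glo luminescence gave cytotoxicity after 18 hours at 37 degrees C. The cells were HepG2 CAGA-GFP in 1% FBS DMEM, stimulated with 500 pg/mL TGF-beta after compound addition. %Activity was normalised to no-cell wells (complete cell-killing) and DMSO (no toxicity), and curves were fitted and classified.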
IL-1B inflam inh: blocks inflammasome-driven IL-1 beta release | activity change, % at 57.5 µM | 4.7% of 360,000 active | THP-1 LPS/ATP IL-1B secretion, AlphaLISA, 16 h; active compounds read low; in the data active = activity change below about -50%; inconclusive = mostly about -30% to -49%; also: % is scaled to controls: 0 for no effect and ±100 for the full control effect
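Secreted IL-1B measured by AlphaLISA bead assay after 16 h compound exposure of THP-1 cells; compounds (final up to 57.5 uM) added 1 h before LPS (250 ng/mL) and ATP (1.25 mM) stimulation; lower signal means less secretion.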
TGFb inhibitor: TGF-b pathway inhibition. HepG2 CAGA-GFP TGF-b/SMAD3 reporter, GFP fluorescence, 18 h; TGF-beta stimulated, 500 pg/mL final. Potency, µM (titrated, usually from 46.1 µM), without a hit: at the top dose activity, negative = inhibition, actives largely listed as inhibitors. 1.2% of 410,000 active. AID 588855; also: potency is read from the fitted curve at half-maximal effect; % is scaled to controls: 0 for no effect and ±100 for the full control effect; nearly all actives have a fitted effect of over 65% in size
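First, reporter cells (HEPG2 CAGA-GFP) rested 2 h at 37 degrees C. Next, compounds were pinned in and TGF-beta added to 500 pg/mL final. After 18 h, GFP was imaged per cell and summed per well.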
DT40 TDP1 no CPT: qHTS for Inhibitors of human tyrosyl-DNA phosphodiesterase 1 (TDP1): qHTS in cells in absence of CPT; DT40 Tdp1-/- hTDP1 cells, no CPT, ATP luminescence, 48 h; Potency, µM (top dose mostly 46.2 µM), inactives show top-dose activity change, negative = growth inhibition, most hits filed as inhibitors; 15% of 420,000 active; AID 686978, 2013; also: potency is read from the fitted curve at half-maximal effect; % is scaled to controls: 0 for no effect and ±100 for the full control effect; nearly all actives have a fitted effect of over 55% in size
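Camptothecin absent (DMSO only). Human TDP1-complemented DT40 knockout cells, 400 cells/well, 37 °C for minimum 48 hr; ATP measured via CellTiter-Glo, 30 min dark incubation, luminescence.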
Active calls of the source: *; ? = inconclusive; . = no result shown; ! = not active in a repeat; [ ] = another dose, or the depositor's remark. Hits are enriched below; roughly 19% of the tested compounds scored in any of these assays. Unless noted, calls follow the shape of the dose curve; as a rule, active = well fitted curve in the direction sought with a large enough effect; inconclusive = small, poorly fitted or top-dose-only effect, or another doubt; inactive = no such curve, though single readings can be large; an effect the other way counts as inactive or inconclusive.

SMILES	DT40 TDP1 CPT	TDP1 block	HepG2 viability	IL-1B inflam inh	TGFb inhibitor	DT40 TDP1 no CPT
Cc1ccc(S(=O)(=O)N(C)c2ccc(C(=O)NCC(c3ccco3)N3CCCC3)cc2)cc1 (configuration not stated)	?	.	-27%	-17	-9%	16µM*
CN(Cc1ccco1)c1ncncc1-c1cccc(NS(C)(=O)=O)c1	-18%	.	.	.	.	-18%
CO[C@H]1COC(=O)[C@H](C)NC(=O)C/C=C\[C@@H](C)[C@@H](NS(=O)(=O)c2ccc(C)cc2)COC(=O)[C@H](OCc2ccccc2)/C=C\[C@@H]1C	.	6%[21 µM]	.	.	.	.
Cc1ccc(Cl)cc1N1CCN(C(=O)c2cc(S(=O)(=O)N3CCCCCC3)cn2C)CC1	?	9%	-26%	.	?	?
c1ccc(CCNc2cnccn2)cc1	0%	.	-26%	6	-12%	2%
Cc1ccc(S(=O)(=O)Nc2cccc3ncccc23)cc1	?	.	-3%	32	2%	-24%
C=CC[C@H](CC(=O)NCCO)C(=O)N[C@H](C)COC(=O)[C@@H](CC=C)Cc1ccc(F)cc1	?	0%	1%	23	3%	?
CCOc1ccccc1NC(=S)N1CCN(c2nc(-c3ccc(F)cc3)cs2)CC1	21µM*	5%	-14%	20	-20%	15µM*
CCOc1ccc(OCC(=O)OC(C)C(=O)NC2CCCC2)cc1 (configuration not stated)	15%	0%	10%	0	1%	20%
O=C(/C=C/c1ccc([N+](=O)[O-])cc1)NCc1cccnc1	-16%	1%	10%	-2	?	-11%
O=C(O)CC(NS(=O)(=O)c1ccc(Br)s1)c1ccccc1 (configuration not stated)	-15%	-3%	5%	.	18%	-6%
COCCNC(=O)c1cc(-c2cccnc2)nc2ccc(Br)cc12	?	4%	-31%	?	1%	?
CCC(Sc1ncccc1C(=O)Oc1ccccc1Cl)C(=O)Nc1ccccc1OC (configuration not stated)	?	5%	-28%	.	5%	?
CN(C)c1cccc(NC(=O)C2Cc3c(-c4ccccc4Oc4ccccc4)ccnc3O2)c1 (configuration not stated)	?	.	-32%	-27	-19%	?
O=C(O)C1=CC[C@@H](c2ccc(Cl)cc2)N(S(=O)(=O)c2ccc(Cl)cc2)C1	-9%	-1%	-10%	15	-3%	-18%
Cc1cc(SCC(=O)c2cccs2)n2nc(C)c(-c3ccc(Cl)cc3)c2n1	16µM*	3%	3%	-7	-4%	?
Cc1ccccc1CNC(=O)CCSCc1cnn(-c2ccccc2)c1-n1cccc1	?	6%	-35%	.	-7%	16µM*
CCC(=O)N1CCc2cc(S(=O)(=O)CCC(=O)N3CCN(c4cc(C)ccc4C)CC3)ccc21	?	2%	-7%	.	-7%	?
CCc1ccc(Nc2n[n+](-c3ccccc3)c(-c3ccc(SC)cc3)s2)cc1	6.5µM*	.	-7%	-16	?	6.5µM*
Cc1ccc(C(=O)Nc2cccc(-c3ccc(N4CCOCC4)nn3)c2)cc1[N+](=O)[O-]	10µM*	.	-5%	-3	1%	?
COc1ccc(OC)c(C(O)c2ncc(-c3cccc4ccccc34)[nH]2)c1 (configuration not stated)	18µM*	.	-22%	46	-19%	26µM*
CCCC[C@@H]1C[C@H]1C(NC(=O)c1ccccc1)c1ccc(C(F)(F)F)cc1 (some centres not stated)	.	-4%	.	.	.	.
O=C(CN1C(=O)S/C(=C\c2cccc(Cl)c2)C1=O)NC1C=CS(=O)(=O)C1 (configuration not stated)	?	0%	4%	-67*	7%	-17%
CCOC(=O)C1CCN(S(=O)(=O)c2cn(C)c(C)n2)CC1	-15%	2%	15%	20	10%	24%
COc1cccc(/C=N/Nc2ncnc3scc(-c4ccccc4)c23)c1OC	?	4%	-61%	-67*	?	18µM*
SMILES	DT40 TDP1 CPT	TDP1 block	HepG2 viability	IL-1B inflam inh	TGFb inhibitor	DT40 TDP1 no CPT
O=C(CCNS(=O)(=O)c1ccc(Br)cc1)NCc1ccc(Cl)cc1	?	0%	11µM*	-20	-11%	0%
CCCCn1c(N)c(-c2nc3ccccc3o2)c2c([N+](=O)[O-])nn(C)c(=O)c21	0%	1%	16%	-12	-6%	17%
Cc1cc2cc(C)c3nnc(SCc4ccccn4)n3c2cc1C	23µM*	-1%	3%	-6	-8%	?
O=C(Nc1nc(-c2ccc(Cl)cc2)cs1)C1CCCO1 (configuration not stated)	?	-1%	5%	-69*	7%	23µM*
CCCc1nc2c(C)cc(Br)cn2c1Cc1ccsc1	?	.	-12%	25	?	23µM*
C#Cc1ccc(CN2CCCC(C(=O)Nc3ccccc3Oc3cccnc3)C2)cc1 (configuration not stated)	?	6%	-33%	?	-28%	?
CCC(C)NC(=O)c1cn(CC)c2cc(N3CCN(C(=O)c4ccco4)CC3)c(F)cc2c1=O (configuration not stated)	16µM*	3%	-27%	0	-20%	13µM*
COc1cc(NC(=O)c2cc(-c3cccc(OC)c3)n[nH]2)cc(OC)c1	15µM*	6%	-25%	.	25%	21µM*
CCOc1cc(-c2sc(Nc3ccccc3)n[n+]2-c2ccc(F)cc2)ccc1OC	-15%	.	15%	-4	2%	-17%
CCN(CC)C(=O)CSc1nc(O)c(Cc2ccccc2)c(=O)n1-c1ccc(C)cc1	?	-3%	-17%	22	-3%	13µM*
CC(C)c1ccc(NC(=O)c2cc3c(s2)-c2ccccc2SC3)cc1	18µM*	-5%	-14%	.	.	?
CC(=O)C1C(=O)C=C(c2ccco2)CC1c1ccccc1 (configuration not stated)	?	3%	-22%	-3	-2%	18µM*
CC(Oc1cccc(Cl)c1)C(=O)Nc1ccccc1N1CCCC1 (configuration not stated)	?	1%	-7%	-10	6%	?
CS(=O)(=O)Nc1cccc(-c2nc(N3CCOCC3)c3ccccc3n2)c1	-12%	4%	.	.	.	-20%
CC(C)(C)n1ncc2c(=O)n(Cc3ccc(SC(F)(F)F)cc3)cnc21	.	.	-32%	.	16µM*	.
CCNc1ncc2nc(C)c(=O)n(Cc3ccc(F)cc3)c2n1	1%	.	.	.	.	-5%
